# Test system: THRa:RXRa (NR concentration 90 nM, RXRa partner concentration 90 nM)
# Assay: PBM binding z-score (relative to random genomic background probes); higher = stronger binding; sequences stand for … in GC…GCGATTGACAGCGTAGAATGAAGG
# Procedure, shortened: (§1)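 Binding z-scores take random background probes as their reference. They come from custom Agilent 4×180K protein-binding microarrays incubated 1 h with ligand-free nuclear receptor dimers, with antibodies against each partner (one per run) detecting binding. Scanned fluorescence was regression-normalized.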
row,Sequence,PBM binding z-score
1,CGTCCAAGGTCAGAGAGGTCAGTCAATGCCGAGT,4.46
2,AGAATCAGGTTATTAAGATCAGGGAATTGCGGTC,1.21
3,GATACAGCGTCAAGGCCAGAGTACGCGTATTGAT,-0.179
4,ATCTCTAGGTAACAAGTTCAGTGGAAGAGAGGAC,1.56
5,AGAATGAGGTTATCAAGATCAGGGAATTGCGGTC,2.49
6,GAGACTGGGGCAAAGCAGGTTACCATAAGGTTGG,3.14
7,CAGACTGGGGCATAAGGTTACCATAAGCCAGCCC,2
8,CTCGAAAGGTCGGTTGAGGTGCGTATACGGATAA,3.88
9,ATCGAAATGTCGAAGGTGAGTATACCCACCCGAA,-0.023
10,TCTAGTTGGTCACGGTGGTCACACACGACGGGTA,0.234
11,AGAATGAGGTTATTTAGATCAGGGAATTGCGGTC,2.17
12,TAGCCTAGGTCATGGCCCAGTATACCACGCGAAC,3.38
13,GGTACGAGGGCATTCGAGTTGATAGCATGGCGAT,3.28
14,CGAACTCGGTCAGAACAGGACAGTGAAGGATGAT,1.78
15,CCTTACGGGTCCAGGTTATAGCACGGGTGGTACG,0.171
16,CCTATTAGTTGAGCATAAGGGCAACCGAAGCTCG,1.58
17,CCTGACGGGTCACTCCAGGTTATAGCATCGGAGT,5.04
18,CAAACTAGGTCACCGGAAGGTCAAATTCCGCATG,4.58
19,TGAATGAGGTTAAAGATTAGGGAACGTGGCGTCG,2.37
20,GCTATTAGTTGAAAGGGCTACCGAATGATTCTCG,-0.589

row,Sequence,PBM binding z-score
1,TCAGACAGGTGAAGGTAACTCTGGTACGCAGTCG,1.01
2,ATCTCTAGGTCAGACTCAGTTCAGTGAAGAACGC,2.94
3,TAGCATAGGTCATTGGGCCAGTATAGTACGCATC,2.29
4,CCAACTAGGTCAAAGGTCAAAGTCGAGCCAACCA,4.82
5,CCTACTGGGCCAAAAGTCATTGATTCCAATGCTC,-0.256
6,GCTGATAGGTCAACTGATGGTCAGCTAAAGCTCG,2.55
7,CCTACTGGGCCACGCAAGGTCATTGATTCAGTGA,4.54
8,TCATATAGGTAAAGGTGAAAGTCGAACGATATGA,1.38
9,CGTCCAAGGTCGGCAGGTCAGTGAAAGCGACGTG,2.13
10,TCTAGCAGGCCAGATGGTCACTCAAGAGGTACGG,-0.597
11,ACAGACAGGTGAGTGAAGTTAACTCAGCTGGACG,-0.189
12,CAAACTAGGTCAAGGCCAAAGTCGGTTTGTGCCA,2.91
13,TAATATAGGTAAAAGGTGAAAGTCGGTGTGGTAA,1.87
14,GCTTGTAGATCAAGGATAAGAAAGACTAAGCTAA,0.0456
15,TCGAGTAGGTGAGTCGGGGCATTCAGCCAACATA,0.829
16,TATACAGGGTCAAAGGCCAGAGAACGAATGTCGA,3.4
17,CGAACTAGGTCATTGACAGGACAGTCAATAGTAA,2.83
18,CCTACTGGGCCAAAGGGCATTGATTCCAATGCTC,0.159
19,ATCCAAAGGTCGAAGGTGAGTATACCCACCCGAA,2.32
20,CCTAGCAGTCCAATCTGGGTCACTCAAGGCTTGA,2.86

# Test system: THRa homodimer (NR concentration 90 nM)
# Assay: as above
# Procedure, shortened: as §1
row,Sequence,PBM binding z-score
1,CGTCCAAGGTCAGAGAGGTCAGTCAATGCCGAGT,2.83
2,AGAATCAGGTTATTAAGATCAGGGAATTGCGGTC,0.84
3,GATACAGCGTCAAGGCCAGAGTACGCGTATTGAT,-0.406
4,ATCTCTAGGTAACAAGTTCAGTGGAAGAGAGGAC,1.13
5,AGAATGAGGTTATCAAGATCAGGGAATTGCGGTC,0.835
6,GAGACTGGGGCAAAGCAGGTTACCATAAGGTTGG,0.644
7,CAGACTGGGGCATAAGGTTACCATAAGCCAGCCC,1.04
8,CTCGAAAGGTCGGTTGAGGTGCGTATACGGATAA,-0.208
9,ATCGAAATGTCGAAGGTGAGTATACCCACCCGAA,-0.43
10,TCTAGTTGGTCACGGTGGTCACACACGACGGGTA,0.0512
11,AGAATGAGGTTATTTAGATCAGGGAATTGCGGTC,1.06
12,TAGCCTAGGTCATGGCCCAGTATACCACGCGAAC,1.49
13,GGTACGAGGGCATTCGAGTTGATAGCATGGCGAT,-0.337
14,CGAACTCGGTCAGAACAGGACAGTGAAGGATGAT,-0.368
15,CCTTACGGGTCCAGGTTATAGCACGGGTGGTACG,0.291
16,CCTATTAGTTGAGCATAAGGGCAACCGAAGCTCG,0.923
17,CCTGACGGGTCACTCCAGGTTATAGCATCGGAGT,0.311
18,CAAACTAGGTCACCGGAAGGTCAAATTCCGCATG,3.11
19,TGAATGAGGTTAAAGATTAGGGAACGTGGCGTCG,0.417
20,GCTATTAGTTGAAAGGGCTACCGAATGATTCTCG,-0.623

row,Sequence,PBM binding z-score
1,TCAGACAGGTGAAGGTAACTCTGGTACGCAGTCG,0.16
2,ATCTCTAGGTCAGACTCAGTTCAGTGAAGAACGC,2.03
3,TAGCATAGGTCATTGGGCCAGTATAGTACGCATC,-0.526
4,CCAACTAGGTCAAAGGTCAAAGTCGAGCCAACCA,1.79
5,CCTACTGGGCCAAAAGTCATTGATTCCAATGCTC,-0.418
6,GCTGATAGGTCAACTGATGGTCAGCTAAAGCTCG,-0.713
7,CCTACTGGGCCACGCAAGGTCATTGATTCAGTGA,2.64
8,TCATATAGGTAAAGGTGAAAGTCGAACGATATGA,-0.106
9,CGTCCAAGGTCGGCAGGTCAGTGAAAGCGACGTG,0.0758
10,TCTAGCAGGCCAGATGGTCACTCAAGAGGTACGG,-0.77
11,ACAGACAGGTGAGTGAAGTTAACTCAGCTGGACG,-1.01
12,CAAACTAGGTCAAGGCCAAAGTCGGTTTGTGCCA,1.39
13,TAATATAGGTAAAAGGTGAAAGTCGGTGTGGTAA,0.816
14,GCTTGTAGATCAAGGATAAGAAAGACTAAGCTAA,-0.696
15,TCGAGTAGGTGAGTCGGGGCATTCAGCCAACATA,-0.305
16,TATACAGGGTCAAAGGCCAGAGAACGAATGTCGA,0.635
17,CGAACTAGGTCATTGACAGGACAGTCAATAGTAA,0.652
18,CCTACTGGGCCAAAGGGCATTGATTCCAATGCTC,-0.934
19,ATCCAAAGGTCGAAGGTGAGTATACCCACCCGAA,-0.204
20,CCTAGCAGTCCAATCTGGGTCACTCAAGGCTTGA,0.629

# Reference: the supplement of paper PMC6555819
